The assay is described as follows: Secondary Assay for lipid storage modulators. NEFA Incorporation/Release. Conditions: AML12 cells, [3H]oleic acid NEFA release, at 5 µM, stronger effect = lower value. An excerpt: Data Source: University of Maryland BioAssay Type: Secondary Description: NIH Molecular Libraries Probe Production Centers Network [MLPCN] NIH Chemical Genomics Center [NCGC] Assay Submitter (PI): Carole Sztalryd; GRECC/Geriatrics, Veterans Affairs Medical Center, Department of Medicine, School of Medicine, University of Maryland, Baltimore, Maryland, USA. Beller, Mathias; Max-Planck-Institut fur Biophysikalische Chemie, Germany. NCGC Assay Overview: Storing lipids as a reservoir for energy or the anabolism of elementary metabolites is a common feature of probably all cells and is conserved from bacteria to humans. The universal cellular lipid storage organelle is the so-called lipid storage droplet (LD). Although ubiquitous, LDs share a simple structure composed of a hydrophobic core that harbors the storage lipids, which is shielded by a droplet-specific phospholipid monolayer to which proteins are attached. The current model of LD biogenesis involves an incorporation of the lipid core into the membrane leaflets of the endoplasmic reticulum (ER) followed by a subsequent budding-like maturation of a LD, which ultimately pinches off. Once released, LD volume can increase by localized lipogenesis or fusion of existing droplet. Storage lipids are re-mobilized enzymatically by lipase activity. Lipase regulation in the adipocyte is heavily studied and involves multiple components including catecholamine signaling, the LD-associated proteins Perilipin and comparative gene identification (CGI-58) and at least two lipases named hormone sensitive lipase (HSL) and adipocyte triglyceride lipase (ATGL). LD regulation outside of the adipocyte is poorly understood and only few components are known. However, there is an urgent need to learn more about ectopic fat depots as mislocalized storage of lipids, for example in the liver or muscle, is an eminent health problem associated with insulin resistance or the metabolic syndrome. We developed a laser-scanning cytometer assay to enable 1,536-well screening and combined the results of the small molecules screen with an RNAi database based on lipid storage. […]
Assay Protocol Summary: Measurements of NEFA released from lipid droplets or incorporated into the TG fraction were performed as previously described. […] Lipolysis was determined by measuring radioactivity released into the media in 1 h. […] Lipids were extracted by the Bligh-Dyer method, and 10% of the total lipid was analyzed by thin layer chromatography. AML12 cells treated with or without specific siRNAs were additionally incubated with either vehicle (DMSO), 5 uM of Exo1 (12.5 mg/ml DMSO), or BFA (10 mg/ml DMSO) during the time of radioactivity release into the media (2 h). NEFA incorporation into the TG fraction and NEFA release are calculated as […]/mg protein. […]

The values below come from PubChem BioAssay AID1547 (National Center for Advancing Translational Sciences (NCATS), 2009).

Active and inactive are the calls of the source.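 The calls were made as follows: active = compound that significantly cut labelled fatty acid release from lipid-loaded liver cells compared with solvent alone; inactive = the rest.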

As for `COC(=O)c1ccccc1NC(=O)c1ccc(F)cc1`, the NEFA release change was -0.35 nmol/mg (active). Moreover, for the setting “gammaCOP siRNA treatment”, the NEFA release change is -0.3 nmol/mg. Also, the NEFA release change (measured here: ATGL siRNA treatment) is -0.63 nmol/mg. For the setting “measured here: control siRNA treatment”, this compound had an NEFA release change of -0.47 nmol/mg.
